Experiments:
Assay in all cases: DAPPL (digital affinity profiling via proximity ligation, sequencing); 10 mM Tris-HCl pH 7.5, 50 mM NaCl, 1 mM DTT, 4% glycerol, room temperature, 30 min; GST-TFs on glutathione beads, 16-mer random dsDNA library, 0.1% formaldehyde crosslink after washing; high values mean tight binding
Settings in all cases: protein: recombinant; tags: N-terminal GST; dsDNA, one strand shown
ERG = target: T1, ERG (Homo sapiens, UniProt P11308 1-479)
T1 sequence: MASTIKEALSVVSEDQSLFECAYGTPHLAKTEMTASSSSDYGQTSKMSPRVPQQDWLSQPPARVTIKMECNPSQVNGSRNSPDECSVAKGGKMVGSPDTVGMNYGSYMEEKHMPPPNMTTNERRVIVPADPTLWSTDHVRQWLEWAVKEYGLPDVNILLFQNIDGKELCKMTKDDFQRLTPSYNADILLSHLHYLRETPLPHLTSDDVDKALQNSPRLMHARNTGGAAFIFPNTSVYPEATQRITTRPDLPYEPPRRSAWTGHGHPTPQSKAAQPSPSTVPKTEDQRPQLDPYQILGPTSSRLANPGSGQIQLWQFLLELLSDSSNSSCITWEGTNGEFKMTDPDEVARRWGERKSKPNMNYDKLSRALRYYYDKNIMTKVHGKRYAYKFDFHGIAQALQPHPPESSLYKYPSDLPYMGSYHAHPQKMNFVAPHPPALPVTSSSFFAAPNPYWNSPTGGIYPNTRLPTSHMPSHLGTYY
Outline: (§1)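 A tag-only sample was pooled with DNA-barcoded human transcription factors that had been expressed in yeast as GST fusions and captured on glutathione beads. The pools were incubated for 30 min at room temperature with 200 nmole of a random double-stranded 16-mer DNA library in Tris/NaCl/DTT/glycerol buffer, then washed, crosslinked with 0.1% formaldehyde, proximity-ligated (BsaI/T4 ligase, 1 h, 37 °C), PCR-amplified and sequenced on an Illumina NextSeq500. Binding signal is each hexamer's read frequency for a factor divided by its frequency for the tag-only sample.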

EHF = target: T2, EHF (Homo sapiens, UniProt Q9NZC4 1-300)
T2 sequence: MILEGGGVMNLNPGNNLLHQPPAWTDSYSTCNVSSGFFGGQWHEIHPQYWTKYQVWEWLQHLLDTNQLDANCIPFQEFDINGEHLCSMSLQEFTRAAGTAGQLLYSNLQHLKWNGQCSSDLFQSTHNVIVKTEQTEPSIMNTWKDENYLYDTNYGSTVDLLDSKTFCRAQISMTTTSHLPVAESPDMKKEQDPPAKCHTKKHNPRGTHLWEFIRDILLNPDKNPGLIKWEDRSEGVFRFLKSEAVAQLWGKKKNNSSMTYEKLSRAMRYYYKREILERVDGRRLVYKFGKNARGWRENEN
Outline: as §1

SPIB = SPIB (Homo sapiens, UniProt Q01892 1-262)
Outline: as §1

ETV5 = ETV5 (Homo sapiens, UniProt P41161 1-510)
Outline: as §1

ELF4 = ELF4 (Homo sapiens, UniProt Q99607 1-663)
Outline: as §1

ETV2 = target: T3, ETV2 (Homo sapiens, UniProt O00321 1-342)
T3 sequence: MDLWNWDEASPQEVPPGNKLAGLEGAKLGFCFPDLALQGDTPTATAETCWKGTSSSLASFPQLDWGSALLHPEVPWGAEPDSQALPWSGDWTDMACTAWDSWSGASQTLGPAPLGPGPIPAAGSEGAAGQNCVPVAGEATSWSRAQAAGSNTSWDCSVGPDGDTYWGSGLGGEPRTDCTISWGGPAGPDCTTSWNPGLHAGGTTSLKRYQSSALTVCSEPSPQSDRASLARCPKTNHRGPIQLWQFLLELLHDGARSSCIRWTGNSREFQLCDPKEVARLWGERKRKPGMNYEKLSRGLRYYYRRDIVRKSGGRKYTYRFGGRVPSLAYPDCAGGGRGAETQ
Outline: as §1

ELF3 = target: T4, ELF3 (Homo sapiens, UniProt P78545 1-371)
T4 sequence: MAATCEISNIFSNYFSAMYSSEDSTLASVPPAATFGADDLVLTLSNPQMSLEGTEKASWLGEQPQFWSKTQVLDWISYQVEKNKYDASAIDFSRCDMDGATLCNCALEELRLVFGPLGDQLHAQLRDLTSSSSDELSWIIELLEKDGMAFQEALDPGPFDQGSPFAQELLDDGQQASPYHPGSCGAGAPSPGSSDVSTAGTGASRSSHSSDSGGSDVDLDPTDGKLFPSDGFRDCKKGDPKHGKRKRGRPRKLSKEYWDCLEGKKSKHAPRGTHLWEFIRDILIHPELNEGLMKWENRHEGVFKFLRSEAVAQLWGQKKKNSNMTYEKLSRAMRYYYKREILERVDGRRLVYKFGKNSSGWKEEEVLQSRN
Outline: as §1

ERF = target: T5, ERF (Homo sapiens, UniProt P50548 1-548)
T5 sequence: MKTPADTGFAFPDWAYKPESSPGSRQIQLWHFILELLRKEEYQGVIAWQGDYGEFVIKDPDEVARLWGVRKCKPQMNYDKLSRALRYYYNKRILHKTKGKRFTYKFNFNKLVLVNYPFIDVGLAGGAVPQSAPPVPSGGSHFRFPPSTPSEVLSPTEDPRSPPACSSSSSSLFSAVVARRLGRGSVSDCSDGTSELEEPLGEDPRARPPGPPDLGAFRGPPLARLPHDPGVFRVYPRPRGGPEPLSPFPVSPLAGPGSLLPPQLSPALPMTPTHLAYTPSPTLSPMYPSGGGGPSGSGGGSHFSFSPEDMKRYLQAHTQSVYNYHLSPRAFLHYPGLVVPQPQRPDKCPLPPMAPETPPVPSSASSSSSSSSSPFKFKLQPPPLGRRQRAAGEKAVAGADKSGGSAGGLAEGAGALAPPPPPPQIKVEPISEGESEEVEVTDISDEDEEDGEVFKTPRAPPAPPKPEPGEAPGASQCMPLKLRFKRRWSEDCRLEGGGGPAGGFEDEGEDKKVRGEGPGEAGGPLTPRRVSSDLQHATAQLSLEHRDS
Outline: as §1

ETV3L = target: T6, ETV3L (Homo sapiens, UniProt Q6ZN32 1-361)
T6 sequence: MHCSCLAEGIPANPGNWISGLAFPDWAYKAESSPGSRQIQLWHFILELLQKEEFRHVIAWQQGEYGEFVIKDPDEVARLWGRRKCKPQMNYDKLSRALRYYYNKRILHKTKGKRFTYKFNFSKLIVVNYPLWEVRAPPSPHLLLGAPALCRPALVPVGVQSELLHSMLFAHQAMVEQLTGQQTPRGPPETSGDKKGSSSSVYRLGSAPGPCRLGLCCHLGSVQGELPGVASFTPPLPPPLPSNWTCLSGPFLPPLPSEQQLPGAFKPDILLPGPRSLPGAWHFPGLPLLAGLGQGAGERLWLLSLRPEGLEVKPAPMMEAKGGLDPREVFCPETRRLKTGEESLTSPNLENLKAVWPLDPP
Outline: as §1

ETS2 = target: T7, ETS2 (Homo sapiens, UniProt P15036 1-469)
T7 sequence: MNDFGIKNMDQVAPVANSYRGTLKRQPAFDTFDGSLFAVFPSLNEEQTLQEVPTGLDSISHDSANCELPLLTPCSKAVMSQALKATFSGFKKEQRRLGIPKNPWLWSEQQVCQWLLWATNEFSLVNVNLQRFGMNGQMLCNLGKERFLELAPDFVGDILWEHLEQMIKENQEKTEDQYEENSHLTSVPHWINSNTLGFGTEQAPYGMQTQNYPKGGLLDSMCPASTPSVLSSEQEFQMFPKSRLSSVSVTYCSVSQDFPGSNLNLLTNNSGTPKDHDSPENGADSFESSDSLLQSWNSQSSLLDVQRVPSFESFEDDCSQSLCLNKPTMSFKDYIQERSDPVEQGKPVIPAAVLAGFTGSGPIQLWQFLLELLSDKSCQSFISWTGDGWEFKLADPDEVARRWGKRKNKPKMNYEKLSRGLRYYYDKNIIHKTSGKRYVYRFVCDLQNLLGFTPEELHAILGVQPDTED
Outline: as §1

SPDEF = target: T8, SPDEF (Homo sapiens, UniProt O95238 1-335)
T8 sequence: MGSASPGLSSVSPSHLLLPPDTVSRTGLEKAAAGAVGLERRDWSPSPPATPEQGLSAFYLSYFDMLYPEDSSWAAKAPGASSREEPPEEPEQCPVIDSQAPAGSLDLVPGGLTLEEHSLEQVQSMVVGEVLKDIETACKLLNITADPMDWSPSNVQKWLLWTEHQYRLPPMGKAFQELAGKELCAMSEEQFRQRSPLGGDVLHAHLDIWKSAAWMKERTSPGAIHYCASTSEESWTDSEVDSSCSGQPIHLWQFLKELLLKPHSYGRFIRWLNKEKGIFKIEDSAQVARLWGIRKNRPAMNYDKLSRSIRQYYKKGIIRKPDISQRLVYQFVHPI
Outline: as §1

ETV6 = ETV6 (Homo sapiens, UniProt P41212 1-452)
Outline: as §1

GABPA = target: T9, GABPA (Homo sapiens, UniProt Q06546 1-454)
T9 sequence: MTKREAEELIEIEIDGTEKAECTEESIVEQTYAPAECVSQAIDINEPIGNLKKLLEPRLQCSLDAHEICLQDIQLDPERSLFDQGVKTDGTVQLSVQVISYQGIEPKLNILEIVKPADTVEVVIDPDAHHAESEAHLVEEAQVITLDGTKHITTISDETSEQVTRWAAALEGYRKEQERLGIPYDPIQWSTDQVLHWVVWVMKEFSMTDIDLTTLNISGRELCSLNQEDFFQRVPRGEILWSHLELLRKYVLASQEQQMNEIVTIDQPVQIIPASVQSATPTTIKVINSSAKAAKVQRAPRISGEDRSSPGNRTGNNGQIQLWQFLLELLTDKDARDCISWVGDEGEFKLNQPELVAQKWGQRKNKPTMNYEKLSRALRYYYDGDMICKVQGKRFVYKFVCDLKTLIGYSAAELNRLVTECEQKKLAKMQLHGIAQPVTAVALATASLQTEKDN
Outline: as §1

Chain of ETV5 (P41161 whole entry): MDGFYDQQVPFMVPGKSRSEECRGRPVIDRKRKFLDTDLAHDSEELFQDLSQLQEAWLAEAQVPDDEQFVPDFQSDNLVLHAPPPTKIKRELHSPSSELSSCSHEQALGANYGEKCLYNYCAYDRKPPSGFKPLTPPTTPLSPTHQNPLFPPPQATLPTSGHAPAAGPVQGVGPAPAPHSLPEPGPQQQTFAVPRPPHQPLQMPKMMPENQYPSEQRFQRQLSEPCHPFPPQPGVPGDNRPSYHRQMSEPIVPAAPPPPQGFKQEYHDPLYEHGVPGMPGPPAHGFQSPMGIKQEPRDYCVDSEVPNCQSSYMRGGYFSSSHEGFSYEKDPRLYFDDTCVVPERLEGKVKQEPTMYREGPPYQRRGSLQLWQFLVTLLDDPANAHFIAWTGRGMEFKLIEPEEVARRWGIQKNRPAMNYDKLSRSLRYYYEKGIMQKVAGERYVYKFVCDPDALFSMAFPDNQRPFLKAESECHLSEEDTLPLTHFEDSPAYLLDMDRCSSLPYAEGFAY
Chain of ELF4 (Q99607 whole entry): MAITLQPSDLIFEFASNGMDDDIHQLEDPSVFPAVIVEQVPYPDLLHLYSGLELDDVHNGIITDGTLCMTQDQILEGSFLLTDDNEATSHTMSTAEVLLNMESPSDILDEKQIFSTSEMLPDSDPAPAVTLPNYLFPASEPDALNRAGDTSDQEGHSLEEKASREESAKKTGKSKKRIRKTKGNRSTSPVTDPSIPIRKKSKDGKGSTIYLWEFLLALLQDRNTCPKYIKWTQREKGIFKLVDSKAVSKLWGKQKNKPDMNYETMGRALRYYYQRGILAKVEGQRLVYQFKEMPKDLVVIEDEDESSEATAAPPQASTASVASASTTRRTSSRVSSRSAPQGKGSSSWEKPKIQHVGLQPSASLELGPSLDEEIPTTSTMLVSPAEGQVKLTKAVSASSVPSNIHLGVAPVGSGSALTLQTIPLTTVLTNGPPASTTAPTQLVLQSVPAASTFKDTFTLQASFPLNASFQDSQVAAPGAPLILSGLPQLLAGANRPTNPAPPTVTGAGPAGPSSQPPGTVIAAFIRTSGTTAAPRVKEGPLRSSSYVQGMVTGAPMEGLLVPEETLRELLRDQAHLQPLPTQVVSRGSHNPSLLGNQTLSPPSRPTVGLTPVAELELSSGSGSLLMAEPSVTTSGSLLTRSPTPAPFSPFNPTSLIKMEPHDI
Chain of ETV6 (P41212 whole entry): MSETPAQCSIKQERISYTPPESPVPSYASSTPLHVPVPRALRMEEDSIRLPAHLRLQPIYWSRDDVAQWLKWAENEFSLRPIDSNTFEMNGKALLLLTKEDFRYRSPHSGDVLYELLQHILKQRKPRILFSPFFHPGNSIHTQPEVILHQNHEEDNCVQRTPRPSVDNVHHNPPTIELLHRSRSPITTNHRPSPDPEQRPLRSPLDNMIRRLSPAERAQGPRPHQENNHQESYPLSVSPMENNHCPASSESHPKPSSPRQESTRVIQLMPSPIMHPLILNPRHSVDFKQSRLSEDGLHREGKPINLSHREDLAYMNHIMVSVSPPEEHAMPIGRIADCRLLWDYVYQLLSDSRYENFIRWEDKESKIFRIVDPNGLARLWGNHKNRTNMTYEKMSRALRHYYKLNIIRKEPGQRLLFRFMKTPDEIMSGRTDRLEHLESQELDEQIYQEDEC
Chain of SPIB (Q01892 whole entry): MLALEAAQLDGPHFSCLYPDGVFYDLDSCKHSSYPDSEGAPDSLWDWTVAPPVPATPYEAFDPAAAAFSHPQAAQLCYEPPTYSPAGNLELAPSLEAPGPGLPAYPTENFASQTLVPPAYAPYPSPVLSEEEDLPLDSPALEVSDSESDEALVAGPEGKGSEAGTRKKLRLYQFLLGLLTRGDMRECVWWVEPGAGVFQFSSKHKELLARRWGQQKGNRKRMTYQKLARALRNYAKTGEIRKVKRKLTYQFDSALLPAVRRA

TAGGAT
binding signal (ERG): 1.07 fold enrichment (6-mer frequency, TF over GST control)
binding signal (EHF): 1.06 fold enrichment (6-mer frequency, TF over GST control)
binding signal (SPIB): 1.03 fold enrichment (6-mer frequency, TF over GST control)
binding signal (ETV5): 1.03 fold enrichment (6-mer frequency, TF over GST control)
binding signal (ELF4): 1 fold enrichment (6-mer frequency, TF over GST control)
binding signal (ETV2): 1.03 fold enrichment (6-mer frequency, TF over GST control)
binding signal (ELF3): 1.03 fold enrichment (6-mer frequency, TF over GST control)
binding signal (ERF): 1.02 fold enrichment (6-mer frequency, TF over GST control)
binding signal (ETV3L): 1.06 fold enrichment (6-mer frequency, TF over GST control)
binding signal (ETS2): 1.03 fold enrichment (6-mer frequency, TF over GST control)
binding signal (SPDEF): 1.22 fold enrichment (6-mer frequency, TF over GST control)
binding signal (ETV6): 1.06 fold enrichment (6-mer frequency, TF over GST control)

AGAGCT
binding signal (GABPA): 1.04 fold enrichment (6-mer frequency, TF over GST control)
binding signal (EHF): 1.01 fold enrichment (6-mer frequency, TF over GST control)
binding signal (ETV5): 1.03 fold enrichment (6-mer frequency, TF over GST control)
binding signal (ELF3): 1.03 fold enrichment (6-mer frequency, TF over GST control)

— PMC7862700, “An all-to-all approach to the identification of sequence-specific readers for epigenetic DNA modifications on cytosine”
